# In PubChem BioAssay (Tox21):
# “And” between values parts separate entries of the source, which are not always exact repeats. Identical values can stand only once. Records with an inconclusive call do not appear. A call without a number means that no potency is given here. Some compounds were tested as several samples or in several runs, with calls that do not always agree. The source made the active and inactive calls. Unless noted, the call rests on the fitted dose curve; in most records, active means well fitted curve in the direction sought with a large enough effect in the repeat runs; inconclusive means weak or mixed curves; inactive means no such curve, though single readings can be large; an effect the other way counts as inactive or inconclusive.
# Assays:
# [1] = qHTS assay to identify small molecule antagonists of the sonic hedgehog signaling (Shh) pathway (AID 1259369; calls by dose curve; further: nearly all actives have a fitted effect of over 45% in size; further: potency means the concentration at half of the fitted maximal effect)
# How it was run: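 NIH/3T3-derived 3T3Gli1-Luc cells with stably integrated Gli1-Luc reporter were preincubated 4hr at 37 C, then given compounds in DMSO plus Shh conditioned medium and incubated 24hr. Firefly luciferase luminescence read after 30min reagent at room temperature.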
# [2] = target: Estrogen receptor beta (Homo sapiens) (UniProt Q92731); assay: qHTS assay to identify small molecule agonists of the estrogen receptor beta (ER-beta) signaling pathway (AID 1259377; active means well fitted activation curve with a large enough effect in the signal ratio in the repeat runs, not every such curve was filed as active; the % refers to the signal ratio)
# How it was run: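 In HEK293T cells bearing a UAS-beta-lactamase reporter under ER-beta control, DMSO-delivered compounds were incubated for 16 hr at 37C. Activity was detected as fluorescence 2 hours after LiveBLAzer B/G FRET substrate addition.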
# [3] = target: Estrogen receptor beta (Homo sapiens) (UniProt Q92731); assay: qHTS assay to identify small molecule antagonists of the estrogen receptor beta (ER-beta) signaling pathway (AID 1259378; active means well fitted inhibition curve with a large enough effect in the signal ratio in the repeat runs, not every such curve was filed as active; the % refers to the signal ratio)
# How it was run: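 Antagonist mode: compounds added to beta-lactamase reporter HEK293T ER-beta-UAS cells stimulated with E2 (1nM final), 16 hr at 37C. LiveBLAzer B/G FRET substrate, 2 hours room temperature, fluorescence read-out.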
# [4] = qHTS assay to identify small molecule agonists of the androgen receptor (AR) signaling pathway in the presence of an antagonist - cell viability counter screen (AID 1259379); further: series mostly up to about 92 µM; nearly all actives have a fitted effect of over 25% in size
# How it was run: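 MDA-kb2 human breast carcinoma cells (stable MMTV-luciferase, AR/GR responsive) were seeded 3,000 cells/well, pre-incubated 5 hr at 37C without CO2, then given 3.0uM nilutamide and compounds at 15 concentrations for 16 hr. Viability was read by CellTiter-Fluor fluorescence.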
# [5] = qHTS assay to identify small molecule antagonists of the estrogen receptor beta (ER-beta) signaling pathway - cell viability counter screen (AID 1259382);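 further: HEK293T cells carrying ER-beta-UAS-bla reporter stimulated with estradiol; series mostly up to about 92 µM; nearly all actives have a fitted effect of over 55% in size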
# How it was run: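 ER-beta-UAS-bla HEK293T cells (2,000/well, 2% charcoal-stripped FBS) were pre-incubated 6 hr at 37C, then given compound plus 1nM final 17-beta-estradiol for 16 hr. Viability was read in the same wells by CellTiter-Glo luminescence after 30 min at room temperature.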
# [6] = target: Estrogen receptor (Homo sapiens) (UniProt P03372); assay: qHTS assay to identify small molecule agonists of the estrogen receptor alpha (ER-alpha) signaling pathway in the presence of an antagonist (AID 1259383; calls by dose curve; further: top concentration of the series differs between compounds; nearly all actives have a fitted effect of over 15% in size)
# How it was run: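 VM7Luc4E2 cells (endogenous full-length ER-alpha, 4×ERE-luciferase) were precultured 5 days in phenol red-free medium with 10% charcoal-stripped FBS, given 10.0nM ICI-182,780 (final), then treated with compounds at 15 concentrations for 22hr at 37C; luminescence read with ONE-Glo.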
# [7] = qHTS assay to identify small molecule agonists or antagonists of the thyroid stimulating hormone receptor (TSHR) signaling pathway - wild type cell line counter screen (AID 1259384; calls by dose curve)
# How it was run: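 Counter screen in untransfected Hek293: compounds (15-point titration, triplicate) plus phosphodiesterase inhibitor Ro20-1724 added after 18 h plating; 30 min RT. Intracellular cAMP via competitive d2/cryptate immunoassay, 1 h incubation.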
# [8] = target: Thyrotropin receptor (Homo sapiens) (UniProt P16473); assay: qHTS assay to identify small molecule antagonists of the thyroid stimulating hormone receptor (TSHR) signaling pathway (AID 1259385; calls by dose curve; further: nearly all actives have a fitted effect of over 20% in size)
# How it was run: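 Antagonist mode: compound-treated TSHR-expressing HEK293 cells were stimulated with 1.5 ng/mL TSH (final) in presence of Ro20-1724 for 30 min at RT. HTRF cAMP detection after 1 h; each compound tested at 15 concentrations, triplicate.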
# [9] = qHTS assay to identify small molecule agonists of the estrogen receptor alpha (ER-alpha) signaling pathway in the presence of an antagonist - cell viability counter screen (AID 1259386);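 further: series mostly up to about 92 µM; cells exposed to compounds for 22 h at 37 °C before the viability read; nearly all actives have a fitted effect of over 30% in size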
# How it was run: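 VM7Luc4E2 cells (endogenous full-length ER-alpha, 4×ERE-luciferase) were held 5 days in phenol red-free medium with 10% charcoal-stripped FBS, plated, then given 10.0nM ICI-182,780 and compounds at 15 concentrations for 22hr at 37C; viability read by CellTiter-Fluor fluorescence.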
# [10] = target: Progesterone receptor (Homo sapiens) (UniProt P06401); assay: qHTS assay to identify small molecule agonists of the progesterone receptor (PR) signaling pathway (AID 1346784; calls by dose curve; further: nearly all actives have a fitted effect of over 30% in size)
# How it was run: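 Using charcoal-stripped serum (2%) to limit endogenous steroids, PR-UAS-bla HEK 293T cells received compounds for 16 hr at 37C after 6 hr plating; beta-lactamase FRET fluorescence was recorded following 2 hr substrate loading at room temperature.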
# [11] = target: Progesterone receptor (Homo sapiens) (UniProt P06401); assay: qHTS assay to identify small molecule antagonists of the progesterone receptor (PR) signaling pathway (AID 1346795; active means well fitted inhibition curve with a large enough effect in the signal ratio in the repeat runs, not every such curve was filed as active; the % refers to the signal ratio)
# How it was run: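 Inhibition of R5020-induced (1 nM final) beta-lactamase reporter signal in PR-UAS-bla HEK293T cells was scored by FRET fluorescence after overnight (16 hr) compound treatment.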
# [12] = qHTS assay to identify small molecule antagonists of the TGF-beta/Smad signaling pathway - cell viability counter screen (AID 1346824); further: nearly all actives have a fitted effect of over 50% in size
# How it was run: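 Cytotoxicity counter-screen run in the same wells as the beta-lactamase Smad reporter read: CellTiter-Glo luminescence after 30 min at room temperature. HEK 293T SBE-bla cells had 5 hr compound exposure at 37 C with TGF-beta1 (0.25 ng/mL stock).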
# [13] = qHTS assay to identify small molecule agonists of the TGF-beta/Smad signaling pathway - cell viability counter screen (AID 1346829); further: top concentration of the series differs between compounds; nearly all actives have a fitted effect of over 45% in size
# How it was run: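 CellTiter-Glo luminescence readout; SBE-bla HEK 293T cells, overnight plating, compound 5 hr at 37 C/5% CO2, then bla substrate 2 hr RT, then CellTiter-Glo 30 min RT.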
# [14] = qHTS assay to identify small molecule agonists of the TGF-beta/Smad signaling pathway (AID 1346859; active means well fitted activation curve with a large enough effect in the signal ratio in the repeat runs, not every such curve was filed as active; the % refers to the signal ratio; further: series mostly up to about 77 µM)
# How it was run: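 Stable Smad binding element-beta-lactamase HEK 293T cells; 5 hr compound exposure at 37 C under 5% CO2; 2 hr room-temperature substrate step; fluorescence excited at 405 nm, collected at 460 nm and 530 nm.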
# [15] = qHTS assay to identify small molecule agonists of the estrogen receptor beta (ER-beta) signaling pathway - cell viability counter screen (AID 1259380); further: nearly all actives have a fitted effect of over 30% in size
# How it was run: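 ER-beta-UAS-bla HEK293T cells in medium with 2% charcoal-stripped FBS were preincubated 6 hr at 37C, dosed with compound in DMSO for 16 hr, then after the bla read, CellTiter-Glo was added for 30 min at room temperature; luminescence recorded.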
# [16] = qHTS assay to identify small molecule antagonists of the progesterone receptor (PR) signaling pathway - cell viability counter screen (AID 1346798); further: series mostly up to about 92 µM; nearly all actives have a fitted effect of over 50% in size
# How it was run: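 ATP content as viability readout: CellTiter-Glo luminescence, 30 min room temperature, in PR-UAS-bla HEK293T cells after 16 hr compound/R5020 treatment at 37C and 5% CO2.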
# [17] = qHTS assay to identify small molecule agonists of the progesterone receptor (PR) signaling pathway - cell viability counter screen (AID 1346799; calls by dose curve; further: nearly all actives have a fitted effect of over 45% in size)
# How it was run: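 Cytotoxicity in PR-bla HEK293T cells: 16 h compound, 37C; CellTiter-Glo added post-FRET read; luminescence after 30 min RT.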
# [18] = target: Thyrotropin-releasing hormone receptor (Homo sapiens) (UniProt P34981); assay: qHTS assay to identify small molecule antagonists of the thyrotropin-releasing hormone receptor (TRHR) signaling pathway (AID 1346877; active means well fitted inhibition curve with a large enough effect in the repeat runs, not every such curve was filed as active; further: series mostly up to about 51 µM)
# How it was run: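 TRHR-expressing HEK293 cells were seeded, cultured 18 h at 37 °C, then loaded with calcium dye for 2 h. Compounds were pre-incubated 5 min at room temperature before 1 nM TRH (final) was added, and kinetic fluorescence was recorded for 3 min.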
# [19] = target: Thyrotropin-releasing hormone receptor (Homo sapiens) (UniProt P34981); assay: qHTS assay to identify small molecule agonists of the thyrotropin-releasing hormone receptor (TRHR) signaling pathway (AID 1346891; calls by dose curve; further: series mostly up to about 58 µM)
# How it was run: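 In 1536-format, 1500 TRHR-Hek293 cells per well grew 18 h, took up calcium dye for 2 h at 37 °C, received compound, and were read kinetically; 15-point titrations, triplicates.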
# [20] = target: Androgen receptor (Homo sapiens) (UniProt P10275); assay: qHTS assay to identify small molecule agonists of the androgen receptor (AR) signaling pathway in the presence of an antagonist (AID 1259381; calls by dose curve; further: nearly all actives have a fitted effect of over 15% in size; further: potency means the concentration at half of the fitted maximal effect)
# How it was run: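 MDA-kb2 human breast carcinoma cells carrying an MMTV-luciferase reporter (AR- and GR-responsive) were treated with compounds at 15 concentrations plus 3.0uM final nilutamide for 16hr at 37C without CO2; luminescence was read after ONE-Glo addition.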
# Progesterone receptor (Homo sapiens), sequence (P06401 whole entry, looked up): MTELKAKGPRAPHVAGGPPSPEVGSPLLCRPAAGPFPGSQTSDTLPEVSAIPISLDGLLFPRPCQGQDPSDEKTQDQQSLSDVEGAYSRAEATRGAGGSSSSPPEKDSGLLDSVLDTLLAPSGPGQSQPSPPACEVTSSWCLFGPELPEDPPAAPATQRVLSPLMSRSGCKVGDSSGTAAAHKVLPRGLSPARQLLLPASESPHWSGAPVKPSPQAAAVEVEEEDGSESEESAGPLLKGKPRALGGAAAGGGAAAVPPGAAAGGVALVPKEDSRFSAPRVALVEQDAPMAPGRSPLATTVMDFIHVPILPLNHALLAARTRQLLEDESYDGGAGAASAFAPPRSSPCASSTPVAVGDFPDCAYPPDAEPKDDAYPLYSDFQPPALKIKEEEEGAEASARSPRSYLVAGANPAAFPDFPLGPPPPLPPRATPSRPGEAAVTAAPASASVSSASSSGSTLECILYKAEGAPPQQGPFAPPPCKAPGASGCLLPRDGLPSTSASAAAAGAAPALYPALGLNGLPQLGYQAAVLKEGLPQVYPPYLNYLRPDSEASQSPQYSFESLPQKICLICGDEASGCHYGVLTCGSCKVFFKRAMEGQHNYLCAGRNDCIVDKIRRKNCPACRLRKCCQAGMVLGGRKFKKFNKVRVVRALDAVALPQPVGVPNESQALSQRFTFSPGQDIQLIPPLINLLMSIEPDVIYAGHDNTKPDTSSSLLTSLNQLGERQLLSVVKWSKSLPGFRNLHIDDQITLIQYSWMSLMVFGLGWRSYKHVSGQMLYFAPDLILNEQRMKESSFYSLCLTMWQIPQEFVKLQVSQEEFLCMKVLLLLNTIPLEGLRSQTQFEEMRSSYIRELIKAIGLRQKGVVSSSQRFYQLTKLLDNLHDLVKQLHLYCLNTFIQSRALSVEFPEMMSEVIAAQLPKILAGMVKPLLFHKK
# Estrogen receptor (Homo sapiens), sequence (P03372 whole entry, looked up): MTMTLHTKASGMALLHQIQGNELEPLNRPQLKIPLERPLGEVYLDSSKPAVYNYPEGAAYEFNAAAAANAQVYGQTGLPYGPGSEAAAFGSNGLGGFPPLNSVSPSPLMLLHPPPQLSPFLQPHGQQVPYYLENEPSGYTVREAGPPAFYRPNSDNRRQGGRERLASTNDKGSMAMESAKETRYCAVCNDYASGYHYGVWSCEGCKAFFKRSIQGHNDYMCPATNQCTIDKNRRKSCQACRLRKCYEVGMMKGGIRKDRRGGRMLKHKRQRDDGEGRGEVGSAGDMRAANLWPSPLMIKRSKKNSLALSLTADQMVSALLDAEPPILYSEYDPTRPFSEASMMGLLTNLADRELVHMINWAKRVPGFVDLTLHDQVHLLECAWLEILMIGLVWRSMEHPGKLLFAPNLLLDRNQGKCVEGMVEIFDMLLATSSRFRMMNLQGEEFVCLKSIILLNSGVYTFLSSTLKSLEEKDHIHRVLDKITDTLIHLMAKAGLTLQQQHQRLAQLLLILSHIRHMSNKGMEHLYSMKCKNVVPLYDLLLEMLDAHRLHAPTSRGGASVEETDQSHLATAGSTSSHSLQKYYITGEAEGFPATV
# Thyrotropin receptor (Homo sapiens), sequence (P16473 whole entry, looked up): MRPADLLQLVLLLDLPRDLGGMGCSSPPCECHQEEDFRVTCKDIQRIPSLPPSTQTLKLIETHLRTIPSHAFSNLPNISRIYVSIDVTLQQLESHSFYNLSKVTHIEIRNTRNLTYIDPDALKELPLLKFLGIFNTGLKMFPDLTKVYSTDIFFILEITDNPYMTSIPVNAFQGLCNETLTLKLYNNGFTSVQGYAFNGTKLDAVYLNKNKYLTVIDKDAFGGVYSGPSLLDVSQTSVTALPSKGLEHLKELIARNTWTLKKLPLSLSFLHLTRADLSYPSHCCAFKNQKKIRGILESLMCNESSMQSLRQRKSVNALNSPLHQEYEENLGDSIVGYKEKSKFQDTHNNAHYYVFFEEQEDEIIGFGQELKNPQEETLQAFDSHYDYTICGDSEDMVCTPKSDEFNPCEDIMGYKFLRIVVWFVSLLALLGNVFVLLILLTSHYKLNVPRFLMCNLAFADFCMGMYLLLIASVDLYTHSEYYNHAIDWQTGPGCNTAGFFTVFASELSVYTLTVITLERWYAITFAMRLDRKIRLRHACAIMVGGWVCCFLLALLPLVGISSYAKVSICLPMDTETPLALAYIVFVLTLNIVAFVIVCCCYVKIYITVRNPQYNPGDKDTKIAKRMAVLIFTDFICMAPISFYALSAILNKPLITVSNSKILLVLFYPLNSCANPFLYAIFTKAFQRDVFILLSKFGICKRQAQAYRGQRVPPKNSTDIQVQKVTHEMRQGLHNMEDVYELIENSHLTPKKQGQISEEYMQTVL
# Androgen receptor (Homo sapiens), sequence (P10275 whole entry, looked up): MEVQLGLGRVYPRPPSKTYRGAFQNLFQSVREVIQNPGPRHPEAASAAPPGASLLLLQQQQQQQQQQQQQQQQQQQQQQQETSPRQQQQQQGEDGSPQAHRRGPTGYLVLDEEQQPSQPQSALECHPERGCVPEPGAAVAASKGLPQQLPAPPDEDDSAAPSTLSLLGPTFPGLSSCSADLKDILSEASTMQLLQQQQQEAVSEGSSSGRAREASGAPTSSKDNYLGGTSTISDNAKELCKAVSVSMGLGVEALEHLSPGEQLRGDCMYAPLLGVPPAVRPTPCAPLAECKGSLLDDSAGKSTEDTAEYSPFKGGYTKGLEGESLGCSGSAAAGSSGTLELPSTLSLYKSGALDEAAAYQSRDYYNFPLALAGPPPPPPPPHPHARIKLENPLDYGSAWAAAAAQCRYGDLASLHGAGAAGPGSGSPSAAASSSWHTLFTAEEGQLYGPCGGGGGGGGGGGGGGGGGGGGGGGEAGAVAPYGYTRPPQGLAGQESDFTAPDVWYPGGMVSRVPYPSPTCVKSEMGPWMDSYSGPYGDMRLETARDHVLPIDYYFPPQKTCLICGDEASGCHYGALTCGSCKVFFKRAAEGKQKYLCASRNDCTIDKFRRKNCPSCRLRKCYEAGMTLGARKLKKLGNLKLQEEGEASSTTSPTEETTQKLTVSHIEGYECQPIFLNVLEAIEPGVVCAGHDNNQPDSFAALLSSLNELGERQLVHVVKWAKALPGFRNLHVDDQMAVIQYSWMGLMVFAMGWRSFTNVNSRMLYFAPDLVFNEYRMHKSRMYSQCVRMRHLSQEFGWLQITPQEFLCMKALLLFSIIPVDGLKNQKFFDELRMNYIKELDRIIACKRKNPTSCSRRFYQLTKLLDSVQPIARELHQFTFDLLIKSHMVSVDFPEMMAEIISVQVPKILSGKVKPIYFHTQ
# Thyrotropin-releasing hormone receptor (Homo sapiens), sequence (P34981 whole entry, looked up): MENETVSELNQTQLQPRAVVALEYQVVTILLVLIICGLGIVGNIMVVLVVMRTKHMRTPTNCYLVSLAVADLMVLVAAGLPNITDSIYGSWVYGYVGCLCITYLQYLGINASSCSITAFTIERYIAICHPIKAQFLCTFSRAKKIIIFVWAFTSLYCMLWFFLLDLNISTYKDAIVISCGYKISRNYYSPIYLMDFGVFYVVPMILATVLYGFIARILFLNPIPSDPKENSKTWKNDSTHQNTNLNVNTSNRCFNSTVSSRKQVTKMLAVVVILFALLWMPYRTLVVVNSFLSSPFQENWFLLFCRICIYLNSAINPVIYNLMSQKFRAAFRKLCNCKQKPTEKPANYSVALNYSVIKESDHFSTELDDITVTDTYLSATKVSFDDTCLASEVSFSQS
# Estrogen receptor beta (Homo sapiens), sequence (Q92731 whole entry, looked up): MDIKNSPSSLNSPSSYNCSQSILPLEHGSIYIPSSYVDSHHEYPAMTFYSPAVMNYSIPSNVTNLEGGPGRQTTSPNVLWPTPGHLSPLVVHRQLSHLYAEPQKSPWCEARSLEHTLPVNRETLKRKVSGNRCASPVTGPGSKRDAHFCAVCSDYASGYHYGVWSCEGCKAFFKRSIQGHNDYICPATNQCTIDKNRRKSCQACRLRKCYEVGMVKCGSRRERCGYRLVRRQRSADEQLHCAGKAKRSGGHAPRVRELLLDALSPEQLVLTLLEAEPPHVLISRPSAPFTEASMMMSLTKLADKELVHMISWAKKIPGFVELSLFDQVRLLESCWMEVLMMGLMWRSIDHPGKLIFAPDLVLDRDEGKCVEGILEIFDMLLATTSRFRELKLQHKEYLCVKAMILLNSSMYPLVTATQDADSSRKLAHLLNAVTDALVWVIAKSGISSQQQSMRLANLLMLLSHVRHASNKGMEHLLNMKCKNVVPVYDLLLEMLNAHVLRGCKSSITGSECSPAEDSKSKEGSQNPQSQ
Structure (SMILES),Potency [1],outcome [2],outcome [3],Potency [4],Potency [5],Potency [6],outcome [7],Potency [8],Potency [9],Potency [10],Potency [11],Potency [12],outcome [13],outcome [14],Potency [15],Potency [16],Potency [17],outcome [18],outcome [19],Potency [20]
C=CCCCCCCCCC=O,inactive,inactive,inactive,inactive,inactive,inactive,inactive,inactive,inactive,inactive,inactive,inactive,inactive,inactive,–,–,–,–,–,–
CCc1ccc(O)c(OC)c1,inactive,–,inactive,inactive,inactive,–,inactive,inactive,inactive,inactive,–,inactive,inactive,inactive,inactive,inactive,inactive,inactive,inactive,–
CC(=O)OCC(=O)[C@@]1(O)CCC2C3CCC4=CC(=O)CC[C@]4(C)C3[C@@H](O)C[C@@]21C (stereo not given in full),inactive,inactive,inactive,inactive,inactive,–,inactive,inactive,inactive,–,–,inactive,inactive,inactive,inactive,inactive,inactive,–,–,–
CCOC(=O)Nc1ccc(NCc2ccc(F)cc2)nc1N,inactive,inactive,inactive,inactive,inactive,inactive,inactive,inactive,inactive,inactive,inactive,inactive,–,inactive,–,–,–,–,–,–
O=C1CC2CC1C1CCCC21 (stereo not given),inactive,inactive,inactive,inactive,inactive,inactive,inactive,inactive,inactive,inactive,inactive,inactive,inactive,inactive,–,inactive,inactive,inactive,inactive,27.3 µM (active)
CCCCCCCCS(=O)(=O)Cl,inactive,inactive,–,inactive,inactive,–,inactive,inactive,inactive,inactive,inactive,inactive,inactive,inactive,inactive,inactive,–,inactive,inactive,–
CC(C[N+](C)(C)C)OC(N)=O (stereo not given),inactive,inactive,inactive,inactive,inactive,inactive,–,–,inactive,inactive,inactive,inactive,–,inactive,–,inactive,inactive,inactive,inactive,–
c1ccc(CC2=NCCN2)cc1,inactive,inactive,–,inactive,inactive,inactive,inactive,inactive,inactive,inactive,inactive,inactive,inactive,inactive,–,inactive,inactive,inactive,inactive,–
Brc1c(NC2=NCCN2)ccc2nccnc12,inactive,–,inactive,inactive,inactive,–,inactive,inactive,inactive,inactive,inactive,inactive,inactive,inactive,–,inactive,inactive,–,–,–
CCc1cccc2c(CCO)c[nH]c12,inactive,inactive,inactive,inactive,inactive,–,inactive,inactive,inactive,inactive,inactive,inactive,inactive,inactive,–,inactive,inactive,inactive,inactive,inactive
O=c1n(CCO)c(=O)n(CCO)c(=O)n1CCO,inactive and 27.3 µM (active),inactive,inactive,inactive,inactive,inactive,inactive,inactive,inactive,inactive,inactive,inactive,inactive,inactive,–,–,–,inactive,inactive,–
N=C(N)c1ccccc1,inactive,inactive,inactive,inactive,inactive,–,inactive,inactive,inactive,inactive,inactive,inactive,inactive,inactive,–,–,–,inactive,inactive,–
CC(C)NCC(O)c1ccc(NS(C)(=O)=O)cc1 (stereo not given),inactive,inactive,inactive,inactive,inactive,–,inactive,inactive,inactive,–,inactive,inactive,inactive,inactive,inactive,inactive,inactive,inactive,inactive,–
CCSC(=O)N(CC(C)C)CC(C)C,inactive,inactive,–,inactive,inactive,inactive,inactive,inactive,inactive,inactive,inactive,inactive,inactive,inactive,inactive,inactive,inactive,–,–,inactive
O=C1CCCCCCCCCCCN1,inactive,inactive,inactive,inactive,inactive,inactive,inactive,inactive,inactive,inactive,inactive,inactive,inactive,inactive,–,inactive,inactive,inactive,inactive,–
O=C(O)CNC(=O)c1ccc([N+](=O)[O-])cc1,inactive,inactive,inactive,inactive,inactive,–,–,–,inactive,inactive,inactive,inactive,inactive,inactive,inactive,inactive,inactive,inactive,inactive,–
